From PubChem BioAssay
Rows were chosen to be rich in hits. Some 12% of all compounds tested hit in one or more screens of this group.
JMJD2A Tudor inh: inhibitors of human JMJD2A Tudor domain; Potency, µM (series often up to 114 µM), hits mostly inhibitors; O75164; AlphaScreen JMJD2A-Tudor / H3K4me3 peptide binding; 390,000 tested, 4.4% active; also: nearly all actives have a fitted effect of over 50% in size
Target sequence (O75164 whole entry, looked up, the tested form may be a part): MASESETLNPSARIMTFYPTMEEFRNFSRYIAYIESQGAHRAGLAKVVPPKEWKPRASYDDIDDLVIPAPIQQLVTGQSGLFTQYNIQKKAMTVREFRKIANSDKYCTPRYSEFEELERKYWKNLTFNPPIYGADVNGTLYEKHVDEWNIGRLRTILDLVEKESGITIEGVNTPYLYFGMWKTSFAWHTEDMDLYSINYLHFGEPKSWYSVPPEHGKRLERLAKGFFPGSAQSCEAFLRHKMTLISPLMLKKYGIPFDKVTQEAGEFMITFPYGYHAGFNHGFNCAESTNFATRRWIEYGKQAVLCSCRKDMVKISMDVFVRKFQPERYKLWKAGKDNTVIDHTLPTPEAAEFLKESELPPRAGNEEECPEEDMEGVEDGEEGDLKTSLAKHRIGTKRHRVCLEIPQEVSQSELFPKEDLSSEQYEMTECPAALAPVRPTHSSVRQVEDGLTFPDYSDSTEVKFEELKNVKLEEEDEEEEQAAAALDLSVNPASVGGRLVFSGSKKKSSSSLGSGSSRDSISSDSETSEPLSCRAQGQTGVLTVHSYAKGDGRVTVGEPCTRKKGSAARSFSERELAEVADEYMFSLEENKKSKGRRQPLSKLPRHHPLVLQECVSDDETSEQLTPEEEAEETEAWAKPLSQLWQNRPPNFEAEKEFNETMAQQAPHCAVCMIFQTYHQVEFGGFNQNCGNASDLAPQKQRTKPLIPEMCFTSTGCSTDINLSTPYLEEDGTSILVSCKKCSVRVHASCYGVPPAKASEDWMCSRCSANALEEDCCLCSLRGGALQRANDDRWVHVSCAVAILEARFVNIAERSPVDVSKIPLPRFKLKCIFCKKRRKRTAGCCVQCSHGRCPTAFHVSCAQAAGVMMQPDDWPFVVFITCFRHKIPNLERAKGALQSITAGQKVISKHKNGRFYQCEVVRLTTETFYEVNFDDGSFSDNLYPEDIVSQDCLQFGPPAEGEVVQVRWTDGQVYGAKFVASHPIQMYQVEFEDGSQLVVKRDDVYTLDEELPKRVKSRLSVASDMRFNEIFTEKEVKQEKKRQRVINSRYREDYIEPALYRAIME
BAZ2B block: blocks human BAZ2B | Potency, µM (series often up to 114 µM), actives largely listed as inhibitors | Q9UIF8 | AlphaScreen BAZ2B-H3K14Ac peptide displacement | 360,000 tested, 4.4% active; also: nearly all actives have a fitted effect of over 60% in size
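BAZ2B (50 nM) with biotin-H3(5-23)K14Ac peptide (50 nM) in PBS pH 7.4, 0.01% Tween-20, preformed 30 min, then compound 30 min at room temperature; top concentration 110uM. AlphaScreen streptavidin donor/nickel chelate acceptor beads (10 ug/mL final), 20 min dark, signal read.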
PLK1 PBD block: PLK1 (human) polo-box domain binding inhibition | Potency, µM, actives largely listed as inhibitors | AID 720504 | P53350 | 360,000 tested, 2.8% active | Plk1 PBD binding of FITC phosphopeptide, fluorescence polarization; also: series mostly up to about 57 µM; nearly all actives have a fitted effect of over 65% in size
HP1b chromo inh: HP1-beta chromodomain-methylated histone interaction inhibition. P83916. AlphaScreen HP1-beta / biotin-H3K9me3 peptide binding. 390,000 tested, 0.56% active. Potency, µM (highest dose often 114 µM), usual class: inhibitors; also: nearly all actives have a fitted effect of over 70% in size
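Compound inhibition of the preformed complex between 50 nM HP1-beta and 50 nM biotinylated H3K9me3 peptide was read by AlphaScreen. Buffer was PBS pH 7.4 with 0.01% Tween-20. Incubations ran 30 min at room temperature, with 10 ug/mL donor/acceptor beads.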
G9a block: G9a (human) methyltransferase inhibition. Potency, µM (doses to about 102 µM), hits mostly inhibitors. 350,000 tested, 8.8% active. AID 504332. G9a H3K9 monomethylation, AlphaScreen, 2 h; also: nearly all actives have a fitted effect of over 75% in size
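Enzyme 20 nM + cpd, 15 min RT; add b-H3K9 pep 500 nM / SAM 20 uM; 2 h RT; anti-H3K9me1 Ab 0.5 ug/mL + SA donor / anti-rabbit acceptor beads 20 ug/mL each, 10 min; AlphaScreen read.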
Sfp PPTase inh: inhibitors of Bacillus subtilis Sfp phosphopantetheinyl transferase | Q9F4F7 | Biochemical Sfp PPTase activity, qHTS | Potency, µM, actives largely listed as inhibitors | 310,000 tested, 3.5% active | AID 1490;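 also: the enzyme is Sfp with the accession as filed and its product quenches rhodamine fluorescence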
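Buffer: 50 mM Hepes-Na pH 7.6, 10 mM MgCl2, 0.01% Nonidet P-40, 0.01% BSA. Enzyme 15 nM, pre-exposed to compound 15 min; substrates then added and fluorescence change tracked over 30 min.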
Hits are given with their value; – = inactive; ? = inconclusive; · = no result shown; ! = not confirmed by another sample; [ ] = remark or other dose. Calls follow the shape of the dose curve; as a rule, active = well fitted curve in the direction sought with a large enough effect; inconclusive = small, poorly fitted or top-dose-only effect, or another doubt; inactive = no such curve, though single readings can be large; an effect the other way counts as inactive or inconclusive.

SMILES	JMJD2A Tudor inh	BAZ2B block	PLK1 PBD block	HP1b chromo inh	G9a block	Sfp PPTase inh
O=C1CC(c2ccco2)CC(O)=C1C=Nc1ccc(Br)cc1 (centres undefined)	–	–	–	–	14.1µM	56.2µM
O=C(Nc1nnc(CCc2ccccc2)s1)C1CCN(C(=O)c2ccco2)CC1	–	·	·	–	·	·
Cc1ccccc1N/N=C/c1c(C)nc2ccccn12	?	?	–	–	35µM	–
CC(=O)Nc1nonc1NC(=O)CSC1=NCCS1	–	–	–	–	56µM	–
CCOC(=O)CCCNC(=O)c1cncc(O)c1	–	?	–	–	56µM	–
CCC(/C=C1\Oc2ccc(OC)cc2N1C)=C\c1sc2ccccc2[n+]1CCCS(=O)(=O)[O-]	–	·	–	–	·	·
CC(C)(C)c1ccc(C(=O)Nc2ccc(C(=O)OCc3cc(=O)n4ccsc4n3)cc2)cc1	–	–	·	–	–[12.7 µM]	·
CCOC(=O)C1(Cc2cccc(F)c2)CCN(Cc2cnn(CC)c2)CC1	–[11.4 µM]	–	–	–	–	–
O=C1ON=C(c2ccccc2)/C1=C/c1ccc(O)c(O)c1	14µM	28µM	?	8.9µM	25µM	50µM
CN=C1SC(CC(=O)Nc2c(C)cccc2C)C(=O)N1/N=C/c1cccs1 (centres undefined)	–	–	–	–	–	–
CCN1C/C(=C\c2cccc(C)c2)c2nc3ccccc3c(C(=O)O)c2C1	·	?	·	·	–[0.501 µM]	79µM
CC(=O)c1c(C)[nH]c(C(=O)OCC(=O)Nc2cc(Cl)ccc2[N+](=O)[O-])c1C	–	?	–	–	50.1µM	–
CS(=O)(=O)NCCNc1ccc(C(F)(F)F)cc1[N+](=O)[O-]	–	–	–	–	–	–
COc1ccc(NC(=O)CC2Nc3cccc4cccc(c34)NC2=O)cc1 (centres undefined)	?	?	–	–	25.1µM!	–
Cc1ccccc1OCCn1c(=S)[nH]c2ccccc21	–	–	–	–	40µM	–
COC(=O)c1sc2cccc(F)c2c1S(=O)(=O)N1CCN(c2ccccc2OC)CC1	–	–	·	–	?	·
CCc1cccc(C)c1NC(=O)Cn1nnc(-c2nc(-c3ccccc3F)no2)c1N	–	56.2µM	·	–	?	·
CC(C)(C)OC(=O)CNC(=O)c1nc[nH]c1C(=O)N1CCN(C(=O)OC(C)(C)C)CC1	–	–	–	–	79µM	–
O=C1N=C(N2CCCCC2)S/C1=C\c1ccc(Cl)cc1	–	–	–	–	–	–
CCOC(=O)NC(NC(=S)Nc1ccccc1OC)C(Cl)(Cl)Cl (centres undefined)	–	–	?	–	?	–
COc1ccc(CC(=O)NNC(=S)Nc2ccccc2)cc1Cl	–	?	–	–	50µM	–
COCCn1c(-c2cccs2)csc1=Nc1cccnc1	?	45µM	–	–	?	?
CN(C1CCCCC1)S(=O)(=O)c1ccc(C(=O)Nc2sc3c(c2C(N)=O)CC(C)(C)NC3(C)C)cc1	?	–	34µM	–	–	–
CC1CC(C)CN(S(=O)(=O)c2ccc(C(=O)Nc3nnc(C4CC4)o3)cc2)C1 (centres undefined)	–	?	–	–	–	–
Cc1ccccc1N1CCN(C2=NC(=O)/C(=C\c3cccs3)S2)CC1	–	–	–	–	50µM	–
O=C1CCCc2c1nc(-c1ccccc1F)n2O	–	–	–	–	?	–
CC12CCC=CC1C(c1ccc3ccccc3c1C=Cc1ccccc1)N(Cc1ccccc1)C2=O (centres undefined)	–	·	·	–	·	–
C(=C\c1ccccc1)/C=N/Nc1nc2ccccc2[nH]1	?	–	–	–	?	14.1µM
CC(=O)C1=C(O)C(=O)N(CC#N)C1c1cccs1 (centres undefined)	79µM	–	–	–	–	–
O=C(c1cc(F)c(F)cc1Cl)N1CCN(c2ncccn2)CC1	–	–	–	–	–	–
